Test results as given in ChEMBL document CHEMBL2218924, “A broad activity screen in support of a chemogenomic map for kinase signalling research and drug discovery” (Biochem J, 2013).

Tests used:
[1] = target: Vascular endothelial growth factor receptor 3 (Homo sapiens) (UniProt P35916); details: at 10 µM
[2] = target: Macrophage colony-stimulating factor 1 receptor (Homo sapiens) (UniProt P07333); details: at 1 µM
[3] = target: Macrophage colony-stimulating factor 1 receptor (Homo sapiens) (UniProt P07333); details: at 10 µM
[4] = target: Tyrosine-protein kinase Fyn (Homo sapiens) (UniProt P06241); details: at 1 µM
Tyrosine-protein kinase Fyn (Homo sapiens), sequence (P06241 2-537 limits assumed): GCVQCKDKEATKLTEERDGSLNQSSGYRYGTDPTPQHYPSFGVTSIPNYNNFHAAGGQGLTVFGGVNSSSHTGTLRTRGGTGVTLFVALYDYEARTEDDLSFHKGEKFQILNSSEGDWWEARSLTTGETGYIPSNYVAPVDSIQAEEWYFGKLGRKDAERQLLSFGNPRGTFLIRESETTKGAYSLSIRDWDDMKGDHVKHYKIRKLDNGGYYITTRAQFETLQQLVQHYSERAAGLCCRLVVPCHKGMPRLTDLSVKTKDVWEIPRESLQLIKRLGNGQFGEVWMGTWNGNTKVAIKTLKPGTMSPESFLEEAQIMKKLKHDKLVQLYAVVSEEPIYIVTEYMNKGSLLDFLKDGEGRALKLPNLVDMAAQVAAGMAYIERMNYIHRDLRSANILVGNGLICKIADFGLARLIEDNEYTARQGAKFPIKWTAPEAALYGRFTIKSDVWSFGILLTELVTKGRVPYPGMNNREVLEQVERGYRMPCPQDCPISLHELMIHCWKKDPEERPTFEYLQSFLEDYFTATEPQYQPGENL

[5] = target: Tyrosine-protein kinase Fyn (Homo sapiens) (UniProt P06241); details: at 10 µM
[6] = target: T1, Mitogen-activated protein kinase kinase kinase kinase 2 (Homo sapiens) (UniProt Q12851); details: at 1 µM
T1 sequence (whole entry): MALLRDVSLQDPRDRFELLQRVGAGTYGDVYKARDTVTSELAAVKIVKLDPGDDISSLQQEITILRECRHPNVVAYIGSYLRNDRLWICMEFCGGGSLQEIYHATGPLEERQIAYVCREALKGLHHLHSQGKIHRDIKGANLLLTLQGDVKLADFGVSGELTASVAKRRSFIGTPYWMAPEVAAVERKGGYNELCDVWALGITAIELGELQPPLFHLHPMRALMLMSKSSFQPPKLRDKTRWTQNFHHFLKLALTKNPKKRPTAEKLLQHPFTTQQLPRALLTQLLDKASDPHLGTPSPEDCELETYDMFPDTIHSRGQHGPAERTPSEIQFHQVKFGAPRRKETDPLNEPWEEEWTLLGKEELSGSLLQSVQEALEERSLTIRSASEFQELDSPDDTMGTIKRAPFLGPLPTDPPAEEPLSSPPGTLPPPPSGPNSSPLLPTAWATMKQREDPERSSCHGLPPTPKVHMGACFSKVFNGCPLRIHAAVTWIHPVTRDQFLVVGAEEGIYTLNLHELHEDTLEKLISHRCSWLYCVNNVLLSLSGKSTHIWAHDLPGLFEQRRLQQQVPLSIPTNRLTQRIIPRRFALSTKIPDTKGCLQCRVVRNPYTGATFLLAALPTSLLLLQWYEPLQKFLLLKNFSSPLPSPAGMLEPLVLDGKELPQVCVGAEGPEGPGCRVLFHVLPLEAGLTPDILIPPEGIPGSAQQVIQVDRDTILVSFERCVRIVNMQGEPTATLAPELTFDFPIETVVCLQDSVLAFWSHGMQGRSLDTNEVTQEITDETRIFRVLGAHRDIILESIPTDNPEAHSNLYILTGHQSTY

[7] = target: T1, Mitogen-activated protein kinase kinase kinase kinase 2 (Homo sapiens); details: at 10 µM
[8] = target: G protein-coupled receptor kinase 5 (Homo sapiens) (UniProt P34947); details: at 10 µM
G protein-coupled receptor kinase 5 (Homo sapiens), sequence (P34947 whole entry, looked up): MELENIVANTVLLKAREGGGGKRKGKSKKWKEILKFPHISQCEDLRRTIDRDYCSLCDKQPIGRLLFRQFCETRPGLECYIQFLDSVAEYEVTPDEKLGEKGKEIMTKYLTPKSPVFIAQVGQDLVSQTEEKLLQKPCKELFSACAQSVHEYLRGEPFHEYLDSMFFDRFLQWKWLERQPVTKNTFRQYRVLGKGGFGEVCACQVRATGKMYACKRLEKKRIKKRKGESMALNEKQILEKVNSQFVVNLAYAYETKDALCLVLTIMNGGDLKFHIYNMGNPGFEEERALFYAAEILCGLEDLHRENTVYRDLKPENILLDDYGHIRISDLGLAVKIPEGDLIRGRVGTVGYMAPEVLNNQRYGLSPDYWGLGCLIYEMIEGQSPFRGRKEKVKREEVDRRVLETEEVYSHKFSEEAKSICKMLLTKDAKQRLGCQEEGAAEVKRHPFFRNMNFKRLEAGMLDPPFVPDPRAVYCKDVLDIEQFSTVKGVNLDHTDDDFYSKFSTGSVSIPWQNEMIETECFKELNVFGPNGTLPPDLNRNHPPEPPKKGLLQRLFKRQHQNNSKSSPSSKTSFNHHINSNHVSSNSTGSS

[9] = target: G protein-coupled receptor kinase 6 (Homo sapiens) (UniProt P43250); details: at 10 µM
G protein-coupled receptor kinase 6 (Homo sapiens), sequence (P43250 whole entry, looked up): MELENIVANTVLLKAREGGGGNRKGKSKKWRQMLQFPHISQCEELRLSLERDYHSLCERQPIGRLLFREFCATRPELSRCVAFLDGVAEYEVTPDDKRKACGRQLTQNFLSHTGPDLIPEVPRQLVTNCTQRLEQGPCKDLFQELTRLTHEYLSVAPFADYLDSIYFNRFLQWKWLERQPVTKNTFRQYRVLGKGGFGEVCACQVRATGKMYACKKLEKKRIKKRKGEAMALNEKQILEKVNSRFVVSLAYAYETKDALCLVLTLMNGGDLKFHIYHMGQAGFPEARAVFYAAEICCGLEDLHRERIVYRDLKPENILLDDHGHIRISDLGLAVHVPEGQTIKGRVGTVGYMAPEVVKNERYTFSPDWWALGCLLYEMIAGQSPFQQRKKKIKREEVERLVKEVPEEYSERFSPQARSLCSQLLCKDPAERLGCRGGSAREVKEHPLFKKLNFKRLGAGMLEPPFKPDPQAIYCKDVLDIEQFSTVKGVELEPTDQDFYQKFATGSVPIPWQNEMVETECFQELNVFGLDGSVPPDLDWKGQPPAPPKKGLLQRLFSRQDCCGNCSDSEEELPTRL

[10] = target: T2, Rhodopsin kinase GRK7 (Homo sapiens) (UniProt Q8WTQ7); details: at 1 µM
T2 sequence (whole entry): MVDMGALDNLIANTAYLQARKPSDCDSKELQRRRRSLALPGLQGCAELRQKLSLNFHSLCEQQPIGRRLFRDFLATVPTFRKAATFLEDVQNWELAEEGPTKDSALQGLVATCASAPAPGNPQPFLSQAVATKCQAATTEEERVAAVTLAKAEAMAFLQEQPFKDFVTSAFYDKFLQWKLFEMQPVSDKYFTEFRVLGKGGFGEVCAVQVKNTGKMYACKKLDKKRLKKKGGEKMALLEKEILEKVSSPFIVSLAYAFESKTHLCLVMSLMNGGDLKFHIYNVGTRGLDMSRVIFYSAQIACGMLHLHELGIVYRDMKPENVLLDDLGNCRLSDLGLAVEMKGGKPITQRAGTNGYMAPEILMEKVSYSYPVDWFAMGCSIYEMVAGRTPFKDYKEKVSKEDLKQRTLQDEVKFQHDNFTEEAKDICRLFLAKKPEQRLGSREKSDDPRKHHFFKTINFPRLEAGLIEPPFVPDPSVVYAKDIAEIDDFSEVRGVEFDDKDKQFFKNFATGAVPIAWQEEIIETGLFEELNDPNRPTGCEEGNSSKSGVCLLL

Macrophage colony-stimulating factor 1 receptor (Homo sapiens), sequence (P07333 whole entry): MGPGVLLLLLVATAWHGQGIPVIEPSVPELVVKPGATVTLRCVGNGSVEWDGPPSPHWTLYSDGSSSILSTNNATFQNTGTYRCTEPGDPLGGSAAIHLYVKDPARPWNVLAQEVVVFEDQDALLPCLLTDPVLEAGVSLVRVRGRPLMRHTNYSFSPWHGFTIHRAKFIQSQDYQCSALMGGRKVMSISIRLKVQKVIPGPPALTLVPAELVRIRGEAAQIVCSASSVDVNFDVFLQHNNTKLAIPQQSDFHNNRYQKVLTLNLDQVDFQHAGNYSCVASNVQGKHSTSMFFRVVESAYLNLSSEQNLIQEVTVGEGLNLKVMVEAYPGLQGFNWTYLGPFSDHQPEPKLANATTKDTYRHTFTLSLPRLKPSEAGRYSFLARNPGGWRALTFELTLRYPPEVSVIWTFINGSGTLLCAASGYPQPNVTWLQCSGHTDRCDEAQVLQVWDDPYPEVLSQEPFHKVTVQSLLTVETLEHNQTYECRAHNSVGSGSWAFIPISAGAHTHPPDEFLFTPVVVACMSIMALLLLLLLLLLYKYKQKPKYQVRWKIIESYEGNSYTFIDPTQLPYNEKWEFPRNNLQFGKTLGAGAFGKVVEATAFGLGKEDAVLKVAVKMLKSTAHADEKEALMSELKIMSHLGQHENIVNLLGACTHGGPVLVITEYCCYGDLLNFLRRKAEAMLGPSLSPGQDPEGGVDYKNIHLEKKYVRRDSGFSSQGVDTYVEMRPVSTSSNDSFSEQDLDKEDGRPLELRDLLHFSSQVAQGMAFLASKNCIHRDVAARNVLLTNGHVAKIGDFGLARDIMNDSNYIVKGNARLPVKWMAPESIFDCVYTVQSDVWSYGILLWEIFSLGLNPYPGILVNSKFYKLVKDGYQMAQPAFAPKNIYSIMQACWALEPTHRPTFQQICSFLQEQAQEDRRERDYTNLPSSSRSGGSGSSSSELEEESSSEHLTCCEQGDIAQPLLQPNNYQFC
Vascular endothelial growth factor receptor 3 (Homo sapiens), sequence (P35916 whole entry): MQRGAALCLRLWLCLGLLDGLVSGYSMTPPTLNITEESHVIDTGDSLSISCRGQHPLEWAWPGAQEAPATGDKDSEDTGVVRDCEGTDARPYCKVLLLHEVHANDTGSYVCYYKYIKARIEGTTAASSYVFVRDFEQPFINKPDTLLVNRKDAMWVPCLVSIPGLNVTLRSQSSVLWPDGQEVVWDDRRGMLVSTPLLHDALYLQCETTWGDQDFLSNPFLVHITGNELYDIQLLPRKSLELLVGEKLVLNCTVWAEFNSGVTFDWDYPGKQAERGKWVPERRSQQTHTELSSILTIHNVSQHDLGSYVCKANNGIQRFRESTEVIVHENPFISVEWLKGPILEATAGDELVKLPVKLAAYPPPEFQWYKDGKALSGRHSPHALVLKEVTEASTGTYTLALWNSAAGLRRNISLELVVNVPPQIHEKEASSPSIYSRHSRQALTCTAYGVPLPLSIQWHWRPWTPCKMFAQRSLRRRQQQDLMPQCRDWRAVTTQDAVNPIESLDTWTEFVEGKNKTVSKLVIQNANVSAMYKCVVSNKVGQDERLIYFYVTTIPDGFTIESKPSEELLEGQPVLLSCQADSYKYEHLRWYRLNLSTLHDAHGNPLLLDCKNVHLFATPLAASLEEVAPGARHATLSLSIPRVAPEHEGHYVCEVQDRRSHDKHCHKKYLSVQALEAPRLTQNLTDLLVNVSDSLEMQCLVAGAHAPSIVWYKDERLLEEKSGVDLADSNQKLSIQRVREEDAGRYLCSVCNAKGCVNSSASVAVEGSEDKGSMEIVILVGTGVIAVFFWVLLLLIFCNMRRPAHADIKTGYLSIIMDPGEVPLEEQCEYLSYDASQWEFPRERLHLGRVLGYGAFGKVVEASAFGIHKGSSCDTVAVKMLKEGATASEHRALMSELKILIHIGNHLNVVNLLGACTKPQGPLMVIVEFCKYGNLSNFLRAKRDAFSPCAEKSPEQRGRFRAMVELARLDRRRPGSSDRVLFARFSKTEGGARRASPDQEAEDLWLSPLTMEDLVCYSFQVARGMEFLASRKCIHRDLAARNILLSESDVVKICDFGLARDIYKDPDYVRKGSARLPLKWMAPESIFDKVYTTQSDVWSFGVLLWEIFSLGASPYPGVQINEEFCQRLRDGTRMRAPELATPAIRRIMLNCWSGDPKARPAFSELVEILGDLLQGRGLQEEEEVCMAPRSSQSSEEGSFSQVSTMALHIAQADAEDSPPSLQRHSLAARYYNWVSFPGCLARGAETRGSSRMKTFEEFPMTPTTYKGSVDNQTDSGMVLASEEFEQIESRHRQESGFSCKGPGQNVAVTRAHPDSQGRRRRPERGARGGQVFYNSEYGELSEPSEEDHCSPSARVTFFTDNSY

Row | Compound | residual activity [1] [%] | residual activity [2] [%] | residual activity [3] [%] | residual activity [4] [%] | residual activity [5] [%] | residual activity [6] [%] | residual activity [7] [%] | residual activity [8] [%] | residual activity [9] [%] | residual activity [10] [%]
1 | O=C(O)c1ccc2c3c1cccc3c(=O)n1c3ccccc3nc21 | 43 | 102 | 75 | 80 | 59 | 38 | 21 | 70 | 91 | 102
2 | CCN(CC)CCCCN1c2ccccc2Oc2ccc(Cl)cc21 | 102 | 124 | 127 | 102 | 108 | 109 | 91 | 97 | 98 | 111
3 | CC(C)n1cnc2/c(=N/c3cccc(Cl)c3)nc(NCCO)[nH]c21 | 5 | 83 | 39 | 21 | 3 | 35 | 19 | 61 | 53 | 76
4 | CC[n+]1c(/C=C/N(C)c2ccccc2)n(-c2ccccc2)c2ccc(-c3nc4ccccc4s3)cc21 | 52 | 93 | 71 | 101 | 60 | 103 | 73 | 91 | 93 | 112
5 | N#C/C(=C(\N)Sc1ccc(N)cc1)c1ccccc1C(F)(F)F | 64 | 86 | 68 | 71 | 13 | 69 | 72 | 95 | 93 | 97
6 | COc1ccc(S(=O)(=O)N(CCO)c2ccccc2CN(C)C/C=C/c2ccc(Cl)cc2)cc1 | 93 | 78 | 64 | 73 | 37 | 85 | 81 | 87 | 86 | 99
7 | O=C1c2ccccc2-[n+]2ccc3c([nH]c4ccccc43)c21 | 25 | 68 | 58 | 77 | 76 | 75 | 73 | 91 | 90 | 91
8 | O=C1NC(=O)/C(=C\c2ccc3nccnc3c2)S1 | 70 | 126 | 112 | 83 | 79 | 75 | 26 | 82 | 79 | 87
9 | COc1cc2ncnc(N3CCN(C(=O)Nc4ccc(Oc5ccccc5)cc4)CC3)c2cc1OC | 7 | 7 | 2 | 84 | 82 | 80 | 69 | 93 | 82 | 80
10 | O=c1c2ccccc2[nH]c(=S)n1CCN1CCC(=C(c2ccc(F)cc2)c2ccc(F)cc2)CC1 | 92 | 69 | 84 | 89 | 46 | 93 | 82 | 89 | 90 | 93
11 | Oc1n[nH]c2nnc(-c3c(-c4ccccc4)nn4ccccc34)cc12 | 60 | 49 | 15 | 75 | 77 | 82 | 75 | 97 | 85 | 85
12 | Cc1nc(-c2ccccc2)c(-c2ccncc2)o1 | 0 | 90 | 86 | 90 | 69 | 91 | 77 | 107 | 97 | 105
13 | CCC(=O)Nc1ccc2ncnc(Nc3cccc(Br)c3)c2c1 | 65 | 94 | 61 | 85 | 67 | 77 | 69 | 93 | 83 | 96
14 | CNc1cc2c(Nc3cccc(Br)c3)ncnc2cn1 | 38 | 88 | 59 | 57 | 16 | 81 | 34 | 100 | 90 | 93
15 | c1ccc(-c2n[nH]cc2-c2ccnc3ccccc23)nc1 | 10 | 71 | 76 | 94 | 22 | 43 | 27 | 103 | 87 | 93
16 | Oc1ccc(-c2nc(-c3ccc(F)cc3)c(-c3ccncc3)[nH]2)cc1 | 29 | 79 | 58 | 83 | 27 | 106 | 87 | 100 | 97 | 121
17 | Cc1cncc2cccc(S(=O)(=O)N3CCCN(C(=O)CN)C[C@H]3C)c12 | 51 | 73 | 78 | 93 | 78 | 82 | 46 | 68 | 51 | 79
